# Rows were chosen to be rich in hits. Some 21% of all compounds tested hit in one or more screens of this group.
# Shiga inhibitor: Shiga toxin inhibition; Vero cells, Shiga toxin protein synthesis inhibition reporter; inhibition, % at 38.7 µM; 290,000 tested, 9.2% active; AID 2315; in the data active = inhibition mostly above about 28%, no sharp cut-off; inactive = mostly below about 43%; also: 0% is about no effect
# Cycloheximide cs: counter-screen for Shiga toxin inhibitors: cycloheximide protein synthesis inhibition. AID 2314. max response, %. 300,000 tested, 12% active. cell reporter, cycloheximide protein synthesis inhibition counterscreen; in the data active = max response mostly above about 13%, no sharp cut-off; inactive = mostly below about 14%; also: read at 38.3 µM for the half of the compounds with a filed dose; 0% is about no effect
# Pf growth 48h: inhibits P. falciparum growth in the first generation, 48 h | P. falciparum luciferase growth in erythrocytes, 48 h | Potency, µM (highest dose often 28.7 µM), without a hit: top-dose activity change, negative = inhibition, most hits filed as inhibitors | 310,000 tested, 5.9% active | AID 504832; also: potency is read from the fitted curve at half-maximal effect; % is scaled to controls: 0 for no effect and ±100 for the full control effect
#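 Read-out is firefly luciferase luminescence from an integrated reporter in P. falciparum, so falling signal marks reduced parasite growth. Infected erythrocytes were at 2% hematocrit and 0.1% parasitemia (final) in Albumax-supplemented RPMI 1640.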
# Pf growth 96h: P. falciparum growth inhibition at 96 hour, primary screen for plastid delayed-death inhibitors; Potency, µM (top dose mostly 28.7 µM), for inactives: at the top dose activity change, negative = inhibition, actives largely listed as inhibitors; P. falciparum luciferase reporter growth, 96 h; AID 504834; 320,000 tested, 6.9% active; also: potency is read from the fitted curve at half-maximal effect; % is scaled to controls: 0 for no effect and ±100 for the full control effect
#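 96 h incubation, 37 C, 5% CO2, of luciferase-reporter P. falciparum-infected RBCs (2% hematocrit, 0.05% parasitemia final) with test compounds; endpoint luminescence.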
# * marks the source's active call; other numbers are inactive results; i = inactive; ? = inconclusive; · = not tested or not shown; [ ] = remark or other dose. Unless noted, calls follow the shape of the dose curve; as a rule, active = well fitted inhibition curve with a large enough effect; inconclusive = small, poorly fitted or top-dose-only effect, or another doubt; inactive = no such curve, though single readings can be large or run the other way.
SMILES,Shiga inhibitor,Cycloheximide cs,Pf growth 48h,Pf growth 96h
O=C(O)c1cc(NS(=O)(=O)c2cccc3nsnc23)cc(C(=O)O)c1,-2,-1,-4%[0.00184 µM],7.4µM*
COc1cc(/C=C/C(=O)OCC(=O)c2c(N)n(C)c(=O)n(C)c2=O)ccc1OCC#N,47,-2,-28%,?
CCc1ccc(OC(C)C(=O)Nc2ccc(S(=O)(=O)Nc3nccs3)cc2)cc1 (stereo not drawn),24,-4,12%,?
O=C(C1CC(=O)N(C2CCCCC2)C1)N1CCc2ccccc21 (stereo not drawn),17,1,-20%,47%
CCCCn1cnc2sc(-c3ccccc3)cc2c1=O,98*,38*,102%,i
NC(N)=N/N=C/c1ccc(OCc2ccccc2)c(OCc2ccccc2)c1,7,-6,0.52µM*,?
CC(OC(=O)c1c2c(nc3ccccc13)/C(=C\c1ccc3c(c1)OCO3)CCC2)C(=O)Nc1ccc(S(N)(=O)=O)cc1 (stereo not drawn),49*,42*,?,?
COc1ccccc1CN=c1c([N+](=O)[O-])nn(-c2ccc3c(c2)OCCO3)n1O,31*,62*,-12%,-21%
O=C(O)COc1ccccc1/C=N/NC(=O)Cc1ccccc1,·,8,-10%,10µM*
CCc1cccc2c(C(=S)N3CCCC3)c[nH]c12,20,15*,36%,-4%
O=C(N/N=C/c1ccccn1)c1cc(-c2ccc(Cl)cc2)nc2ccccc12,-2,-2,9.3µM*,9.3µM*
C=CCNC(=O)CSCc1ccc(Br)cc1,-14,-4,6%,24%
CCOC(=O)COn1c(=O)c(-c2ccc(Br)cc2)[n+]([O-])c2ccccc21,-5,-1,35%,78%
CN(CC(=O)NCCc1ccc(S(N)(=O)=O)cc1)S(=O)(=O)c1cccc2nsnc12,-8,12,32%,23%
COc1cccc(NC(=O)CSC(N)=O)c1,36*,18,?,-30%
COC(=O)C1=C(C)N(C2CCCCC2)C(=O)/C1=C\c1cccs1,-1,1,1%,-20%
CN(Cc1ccc(F)cc1)C(=O)c1cc(COc2ccc(-n3cncn3)cc2)on1,-7,10,4%,0%
CN(C)Cc1c(C(=O)N/N=C/C=C/c2ccccc2)nnn1-c1nonc1N,-1,29*,-9%,-30%
COc1cccc(C(=O)Nn2cnnc2)c1,34,11*,21%,?
C=CCn1c(COc2ccccc2)nc2ccccc21,44*,29*,-3%,-13%
CCOc1ccc(NC(=O)/C=C/c2ccccc2)c([N+](=O)[O-])c1,29,25*,9.3µM*,8.3µM*
CCc1cccc(NC(=O)c2cc(S(=O)(=O)N(C)C)ccc2N2CCCC2)c1,-22,-3,-13%,?
CC(C)C(NC(=O)c1ccco1)C(=O)OCC(=O)Nc1ccc(C(N)=O)cc1 (stereo not drawn),-22,-3,0%,15%
Cn1nc(C(F)(F)F)c2cc(C(=O)O)sc21,-2,8,-3%,-20%
CCCn1c(SCC(=O)c2ccc3c(c2)OCCO3)n[nH]c1=O,62*,30*,27%,?
SMILES,Shiga inhibitor,Cycloheximide cs,Pf growth 48h,Pf growth 96h
COc1cc2c3c(c1)c(C1=NC(=S)NC1=O)c(O)n3C(C)(C)C=C2C,-12,21*,·,-27%
CN(C)S(=O)(=O)c1cccc(C(=O)Nc2cc3c(cc2C(=O)O)OCCCO3)c1,4,-2,19%,28%
CC(C)(C)c1cc(NC(=O)Nc2ccccc2OC(F)(F)F)no1,13,5,12µM*,?
COc1cc(OC)c2c(-c3ccccc3)cc(=O)oc2c1C(CCN1CCCC1)c1ccc2c(c1)OCO2 (stereo not drawn),-8,-7,?,8.3µM*
COc1cc(OC)c2c(C)cc(=O)oc2c1C(CCN1CCN(c2ccccc2)CC1)c1ccc2c(c1)OCO2 (stereo not drawn),-4,9,3.3µM*,2.1µM*
CN(CC(=O)NCc1ccco1)C(=O)C1CC(=O)N(c2ccc3c(c2)OCCO3)C1 (stereo not drawn),·,·,5%,1%
NC(=NCc1ccco1)NC(=O)c1ccccc1,21*,27*,46%,6%
COc1ccc(NC(=O)CC(CC(=O)O)c2cc(OC)c(OC)c(OC)c2)cc1 (stereo not drawn),-19,-2,28%,24%
Cc1cc(NC(=O)c2ccccc2)sc1C,56*,33*,35%,-19%
COc1ccc(CNC(=O)C2CCCN(c3nn4c(=O)cc(C)nc4s3)C2)cc1 (stereo not drawn),-5,-1,-14%,9.3µM*
O=S(=O)([N-]c1nc2ccccc2nc1-n1cc[n+](Cc2ccccc2)c1)c1ccc(Br)cc1,-9,-1,?,?
COc1ccc2nc(NC(=O)CSc3nnc(C)n3N)sc2c1,51*,35*,157%,437%
CCOC(=O)C(=CNc1cc(OC)ccc1-n1cccc1)C(=O)OCC,-5,-3,-25%,?
CCOc1ccc2oc(C(=O)Nc3cc(C)ccn3)c(C)c2c1,·,·,-2%,-26%
CC(=O)N1c2c(cc(Br)cc2S(=O)(=O)N2CCN(c3ccccc3F)CC2)CC1C (stereo not drawn),-18,-3,?,12µM*
CC(=O)c1cccc(N2C(=NC(=O)C3CC3)SC3CS(=O)(=O)CC32)c1 (stereo not drawn),-3,-2,36%,0%
O=C(COC(=O)c1cccs1)c1ccc2ccccc2c1,98*,56*,79%,51%
COc1cc(/C=C(\C#N)c2nc3ccccc3s2)cc([N+](=O)[O-])c1O,-3,1,20%,9.3µM*
COc1ccc(COC(=O)c2sc3nc4n(c(=O)c3c2C)CCC4)cc1,·,·,9.3µM*,?
Cn1cc(CCC(=O)N2CCCC(C(=O)c3cccc4ccccc34)C2)cn1 (stereo not drawn),21,36*,?,-24%
Cc1ccc(NC(=O)Cn2cnc3ccccc32)cc1C,20,11,-2%,30%
CCSCCOC(=O)C1=C(C)NC2=C(C(=O)CCC2)C1c1coc2ccccc2c1=O (stereo not drawn),-4,12,?,?
Cc1ccc(S(=O)(=O)Nc2ccccc2CNc2ccc(Br)cn2)cc1,8,7,12µM*,10%
CCn1c(-c2c[nH]c3ccccc23)n[nH]c1=S,-3,-3,20%,·
Cc1ccc(S(=O)(=O)N(C)c2ccc(OCC(=O)Nc3cccc(-n4cnnn4)c3C)cc2)cc1,-5,-1,?,-22%
SMILES,Shiga inhibitor,Cycloheximide cs,Pf growth 48h,Pf growth 96h
CC(C)(C)c1ccc(CNC(=O)C2CCCN2C(=O)Nc2ccccc2)cc1 (stereo not drawn),-12,-2,-12%,21%
CCN1C(=O)[C@@H]2[C@@H](c3ccc(SC4CCCCC4)c(OC)c3)N3CCC[C@@]3(C(=O)OC)[C@@H]2C1=O,·,·,8.3µM*,?
CC1C[N+](=C2C=C(N3CCOCC3)CC(C)(C)C2)CC(C)O1 (stereo not drawn),-4,4,?,12µM*
Cc1nn(-c2ccccc2)c(C)c1/C=N/NC(=O)c1cc(-c2cccc3ccccc23)n[nH]1,-8,-1,?,?
COc1ccc(NC(=O)Cc2c(F)cccc2Cl)cc1,62*,31*,28%,38%
CCCCN1C(=O)C(=O)N(CC(=O)N2N=C3/C(=C/c4ccco4)CCCC3C2c2ccco2)C1=O (stereo not drawn),49*,20*,60%,76%
COc1ccc(C(=O)N2CCN(Cc3ccc(OC)c(OC)c3)CC2)cc1,-9,-3,-1%,4%
CN(C)c1ccc(/C=C(\C#N)c2ccccn2)cc1,-15,-5,-23%,-2%
CC(=O)c1sc(NC(=O)c2cc(=O)c3ccccc3o2)nc1C,60*,36*,i,107%

# Assay outcomes as filed in PubChem BioAssay.
